Measurements as given in PubChem BioAssay (NCI).
About 83,000 compounds went through this panel and 20% of them were active in at least one assay; those are over-represented in the sample as a whole.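 Note: values are percent growth. 100 is the growth of untreated cells, values between 100 and 0 indicate rising inhibition; between -100 and 0 indicates cell death.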 Unmarked numbers belong to inactive results. The source made the active and inactive calls. Rule for the calls: active = growth percent below 10; inactive = the rest.

What was measured:
Assay in all cases: NCI-60 one-dose screen, 48 h (100 = growth as untreated, 0 = no growth, -100 = all killed)
Settings in all cases: 10 µM unless noted
[1] = system: DU-145 prostate
[2] = system: K-562 leukemia
[3] = system: MALME-3M melanoma
[4] = system: MDA-MB-231 breast
[5] = system: RXF 393 renal
[6] = system: SF-268 CNS
[7] = system: SF-295 CNS
[8] = system: SF-539 CNS
[9] = system: UACC-257 melanoma
[10] = system: M14 melanoma
[11] = system: HCT-15 colon
[12] = system: HT29 colon
[13] = system: SNB-75 CNS
[14] = system: SNB-19 CNS
[15] = system: U251 CNS
[16] = system: PC-3 prostate
[17] = system: SK-MEL-5 melanoma
[18] = system: UACC-62 melanoma
[19] = system: SK-MEL-28 melanoma
[20] = system: LOX IMVI melanoma

Compound	growth [1]	growth [2]	growth [3]	growth [4]	growth [5]	growth [6]	growth [7]	growth [8]	growth [9]	growth [10]	growth [11]	growth [12]	growth [13]	growth [14]	growth [15]	growth [16]	growth [17]	growth [18]	growth [19]	growth [20]
COc1ccc(C2CC(c3ccc4ccccc4c3)=NN2c2nc(O)c(C3=c4cc(OC)ccc4=NC3=O)s2)cc1 (stereo unspecified)	1.32% (active)	0.0361% (active)	-61.7% (active)	-54.7% (active)	-66.3% (active)	-32.5% (active)	-59% (active)	-27.9% (active)	-52.5% (active)	-67.1% (active)	-29.1% (active)	-57.3% (active)	-57.1% (active)	-14.2% (active)	-92% (active)	-71.1% (active)	-93.3% (active)	-56% (active)	-48.5% (active)	
COC(=O)c1cc(O)c2c(c1C(=O)OC)C[C@H]1[C@@H]3CC=C4C[C@@H](O)CC[C@]4(C)[C@H]3CC[C@]21C	79%	20%	28.3%	2.21% (active)	-60.6% (active)	66.8%	-14.5% (active)	8.9% (active)	14.3%	11.6%	24.6%	16.2%	62.2%	66.9%	37.5%	41.3%	1.59% (active)	40.9%	46.3%	9.77% (active)
O=C1COCCN1c1ccc(NCc2cn(Cc3ccc(F)cc3)c3ccccc23)cc1	81.6%	27.7%	61.5%	85.3%	-3.08% (active)	96.2%	44.1%	92.1%	27.9%	72.7%	61.9%	34.8%	65.3%	92.2%	55.9%	93.3%	27.3%	-65.8% (active)	87.6%	
O=C1CN(Cc2ccc(C(=O)NO)cc2)C(=O)[C@@H](Cc2ccccc2)N1	111%	98%	94%	102%	112%	99.7%	99.3%	99.7%	93.2%	107%	104%	113%	85.9%	98.5%	92.4%	97.9%	107%	99.2%	105%	111%
O=C(OCc1ccc2c(Cl)cc(Cl)c(O)c2n1)N1CCN(C(=O)c2cc3cc(F)ccc3[nH]2)CC1	-10.4% (active)	13.3%	38.2%	28.2%	16.4%	31.1%	25.1%	-20.1% (active)	25.1%	7.85% (active)	10.6%	99.1%	28.6%	50.2%	8.06% (active)	15.8%	-33% (active)	35.3%	60.7%	12.2%
CC(C)=CCC[C@](C)(O)[C@H]1CC[C@]2(C)[C@@H]1CC[C@@H]1[C@@]3(C)CC[C@H](OC(=O)CCC(=O)O)C(C)(C)[C@@H]3CC[C@]12C	40.8% [100 µM]	24.2% [100 µM]	10.5% [100 µM]	13.5% [100 µM]	37.8% [100 µM]	52% [100 µM]	4.05% [100 µM] (active)	31% [100 µM]	28.3% [100 µM]	30.2% [100 µM]	19.3% [100 µM]	2.98% [100 µM] (active)	43.3% [100 µM]	24.1% [100 µM]	2.41% [100 µM] (active)	27.4% [100 µM]	-41.3% [100 µM] (active)	-75.4% [100 µM] (active)	-46% [100 µM] (active)	-64.1% [100 µM] (active)
CC1(C)CC[C@]23CC[C@]4(C)[C@H](CC[C@@H]5[C@@]6(C)C/C(=C/c7cccnc7)C(=O)C(C)(C)[C@@H]6CC[C@]54C)[C@H]2[C@H]1OC3=O	56.9% [100 µM]	33% [100 µM]	31.2% [100 µM]	35.8% [100 µM]	38.8% [100 µM]	66.3% [100 µM]	46.7% [100 µM]	63.2% [100 µM]	31.9% [100 µM]	52.1% [100 µM]	42.7% [100 µM]	23.2% [100 µM]	19.8% [100 µM]	59.6% [100 µM]	34% [100 µM]	29.8% [100 µM]	-44.4% [100 µM] (active)	28.4% [100 µM]	21.4% [100 µM]	
O=C(CSc1nc2ccc([N+](=O)[O-])cc2[nH]1)Nc1cccc(Cl)c1	36.3%	16.4%	2.51% (active)	41.1%	44.5%	24.3%	21.7%	45.2%	15%	29.4%	23.3%	21.1%	23.9%	17.6%	13.6%	11.7%	0.349% (active)	8.24% (active)	28.9%	
